# Reference: ChEMBL document CHEMBL1201862, “PubChem BioAssay data set” (2004)
# Out of some 400,000 compounds screened, about 2,100 (0.53%) were called active. Another 14% or so got no clear call; they are omitted. No rule for the calls is given here. Many of the other results were omitted from the sample, so actives are more common in it than they were.
# Molecular target: Ataxin-2 (Homo sapiens) (UniProt Q99700)
# Experiment: qHTS for Inhibitors of ATXN expression.
# Assay type: functional
# Ataxin-2 (Homo sapiens), sequence (Q99700 whole entry): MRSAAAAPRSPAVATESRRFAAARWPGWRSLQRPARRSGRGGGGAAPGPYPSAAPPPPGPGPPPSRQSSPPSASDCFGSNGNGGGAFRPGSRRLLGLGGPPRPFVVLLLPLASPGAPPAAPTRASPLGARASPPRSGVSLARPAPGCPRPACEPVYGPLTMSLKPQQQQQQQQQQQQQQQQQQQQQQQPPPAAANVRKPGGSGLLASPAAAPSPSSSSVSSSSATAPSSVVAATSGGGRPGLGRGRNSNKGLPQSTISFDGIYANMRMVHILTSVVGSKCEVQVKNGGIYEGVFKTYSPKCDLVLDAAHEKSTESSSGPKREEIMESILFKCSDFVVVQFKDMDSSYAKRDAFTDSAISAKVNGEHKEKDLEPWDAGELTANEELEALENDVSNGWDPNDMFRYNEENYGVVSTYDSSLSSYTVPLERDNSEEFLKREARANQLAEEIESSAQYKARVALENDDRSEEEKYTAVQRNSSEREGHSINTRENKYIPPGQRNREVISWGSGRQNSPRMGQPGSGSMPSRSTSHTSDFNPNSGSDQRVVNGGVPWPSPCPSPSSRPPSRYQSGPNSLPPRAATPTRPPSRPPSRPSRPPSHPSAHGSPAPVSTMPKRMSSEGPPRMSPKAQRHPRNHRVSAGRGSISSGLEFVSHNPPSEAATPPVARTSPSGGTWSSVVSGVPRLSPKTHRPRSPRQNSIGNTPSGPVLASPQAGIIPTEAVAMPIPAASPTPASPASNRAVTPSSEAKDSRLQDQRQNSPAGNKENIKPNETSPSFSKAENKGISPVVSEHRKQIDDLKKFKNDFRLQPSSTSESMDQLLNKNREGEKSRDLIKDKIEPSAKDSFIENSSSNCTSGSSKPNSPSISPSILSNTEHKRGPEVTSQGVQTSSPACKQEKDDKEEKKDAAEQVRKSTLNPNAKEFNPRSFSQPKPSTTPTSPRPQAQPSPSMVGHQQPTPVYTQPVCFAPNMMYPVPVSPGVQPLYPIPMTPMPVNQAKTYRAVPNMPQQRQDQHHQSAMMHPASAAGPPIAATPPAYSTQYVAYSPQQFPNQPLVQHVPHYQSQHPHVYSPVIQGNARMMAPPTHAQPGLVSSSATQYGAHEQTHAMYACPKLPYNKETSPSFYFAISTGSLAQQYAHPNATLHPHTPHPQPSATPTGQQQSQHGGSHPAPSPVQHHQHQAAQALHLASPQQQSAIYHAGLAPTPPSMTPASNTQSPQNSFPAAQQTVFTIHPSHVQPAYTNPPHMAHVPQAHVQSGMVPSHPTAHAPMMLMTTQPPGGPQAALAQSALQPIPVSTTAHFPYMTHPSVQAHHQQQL
row,Compound,Potency
1,Cc1cc(C)nc(OC(C(=O)O)C(OCCc2ccccc2)(c2ccc(F)cc2)c2ccc(F)cc2)n1 (centres undefined),inactive
2,Nc1ccccc1-n1nc2ccc3ccccc3c2n1,inactive
3,CNC(=O)OCc1nc(SSC(C)(C)C)n(C)c1COC(=O)NC,23.8 µM (active)
4,Cc1ccc(C2=NN=C(c3ccccc3)c3ncccc3N2)cc1,inactive
5,COc1cccc(C2C=C(c3ccc(Br)s3)Nc3ncnn32)c1OC (centres undefined),inactive
6,Cc1ccc(-c2ccc(S(=O)(=O)Nc3cccnc3)cc2)cc1,inactive
7,CCn1nc(NC(C)=O)c2cc3ccc(C)cc3nc21,inactive
8,CCOC(=O)c1c(C)nc2sc(C(=O)Nc3ccccc3)c(N)c2c1-c1ccc(OC)cc1,inactive
9,COc1ccc(C2=CC(c3ccc(Cl)cc3)n3cnnc3N2)cc1OC (centres undefined),inactive
10,COCCN=C(S)NCCCNc1nc2cc3c(cc2cc1C#N)OCO3,inactive
11,Cc1ccc(NC(=O)C2CC(=O)N(C(C)C)C2)cc1C (centres undefined),inactive
12,Cc1ccc(C(=O)Nc2cccc(-c3nc(CNC(=O)c4ccc5ccccc5n4)c(C)o3)c2)s1,inactive
13,O=C(O)c1ccccc1Nc1ccc([N+](=O)[O-])cc1,inactive
14,CCn1c(SC(C)C(=O)Nc2nnc(C)s2)nnc1-c1ccco1 (centres undefined),inactive
15,COC(=O)C1CCN(C(=O)COC(=O)c2oc3ccc(OC)cc3c2C)CC1,inactive
16,COc1ccc(C/C(C)=N/NC(=S)Nc2ccccc2)cc1,35.5 µM (active)
17,Cc1cccn2c(=O)c3cc(C(=O)NCC4CCCO4)c(=N)n(CC4CCCO4)c3nc12 (centres undefined),inactive
18,CCn1c2ccccc2nc2cc3c(cc21)c(Cl)c(=O)c1ccccc13,7.94 µM (active)
19,CCOc1ccc(N2C(=O)/C(=C\c3ccc(OC)c(O)c3)S(=O)(=O)C2c2cccc([N+](=O)[O-])c2)cc1 (centres undefined),inactive
20,CCN(CC)CCOC(=O)c1ccc(NC(=O)CCCN2C(=O)/C(=C\c3cccs3)SC2=S)cc1,31.6 µM (active)
21,COc1ccc(-c2cc3c(=O)n(CC(=O)NCc4ccc(Cl)cc4)ncn3n2)cc1,inactive
22,Cc1cc(C)c2c(N)c3ccccc3nc2n1,inactive
23,COc1ccc(CNCCC2(C(C)C)CCOC(C)(C)C2)cc1 (centres undefined),inactive

row,Compound,Potency
1,O=C(Cc1nc2ccccc2nc1O)c1ccccc1,inactive
2,CN1C=CC(=C[N+](=O)[O-])N(C)C1=O,17.8 µM (active)
3,CCOc1ccc(-c2c(=O)n(OCc3nc4ccccc4[nH]3)c3ccccc3[n+]2[O-])cc1,inactive
4,O=C(O)c1ccc2nc(-c3cc4cc(Cl)ccc4oc3=O)[nH]c2c1,inactive
5,COc1ccc(CN=C(Nc2ccccc2)SC2CC(=O)NC2=O)cc1 (centres undefined),inactive
6,CC(C)(C)N(NS(=O)(=O)c1ccc(F)cc1)c1ccccc1,inactive
7,Cc1ccc(/N=C/c2nc(/C=C/c3cccc([N+](=O)[O-])c3)oc2O)cc1,39.8 µM (active)
8,CCOc1ccc(-n2c(C)cc(C(=O)CCl)c2C)cc1,29.9 µM (active)
9,COc1cccc(CNCCc2c[nH]c3ccccc23)c1OCc1ccccc1F,28.2 µM (active)
10,CCCCCc1c2c(cc(O)c1C(=O)O)OC(=O)c1c(cc(OC)cc1C(=O)CCCC)O2,21.2 µM (active)
11,CN1C(=O)c2cccc3c(N(C)C)ccc(c23)C1=O,inactive
12,COc1cc(OC)c(OC)cc1CN1CCc2nc(Nc3ccc4c(c3)OCCO4)ncc2C1,inactive
13,COc1ccc(CSc2ncnc3sccc23)cc1F,inactive
14,CCOCCCNc1nc2nc3ccc(C)cn3c(=O)c2cc1C(=O)NCC1CCCO1 (centres undefined),inactive
15,CC(C)(C)OC(=O)N1CCCN(C(=O)Nc2cccc(Cl)c2)CC1,inactive
16,CC[n+]1c(/C=C/c2ccc(OC(C)=O)c(OC)c2)ccc2ccccc21,22.4 µM (active)
17,Cc1ccc(CN2C(=O)CCC2C(=O)N2CCN(c3ccccc3)CC2)cc1 (centres undefined),inactive
18,O=C1N=C(Nc2nc3ccccc3[nH]2)c2ccccc21,inactive
19,CCCc1nnc(NC(=O)c2nc(S(=O)(=O)Cc3ccc(C)cc3)ncc2Cl)s1,39.8 µM (active)
20,O=C(Oc1cc(=O)oc2c1c(=O)n1c3c(cccc23)CC1)c1ccccc1,inactive
21,COc1ccccc1N1CCN(C(=O)C2CCN(S(=O)(=O)c3ccccc3F)CC2)CC1,inactive
22,CCN(CC)S(=O)(=O)c1cc(NC(=O)C2CC(=O)N(Cc3ccccc3)C2)ccc1Cl (centres undefined),inactive
23,CCOCCCNC(=O)c1c(N)n(-c2ccc3c(c2)OCO3)c2nc3ccccc3nc12,inactive

row,Compound,Potency
1,COc1cccc2c1cc1c(=O)n(CC(=O)NCCCN3CCN(C)CC3)nc(C)n12,inactive
2,Cc1ccc(C(=O)N/C(=C\c2ccc(Br)cc2)c2n[nH]c(S)n2)cc1,25.1 µM (active)
3,CC(C)CCNC(=O)c1cc2c(=O)n3ccccc3nc2s1,inactive
4,Cc1ccccc1N1CCN(Cc2nc(Cc3ccccc3)no2)CC1,inactive
5,CC1=C(C(=O)Nc2nc3ccccc3s2)C(c2ccco2)C(C#N)=C(SCC(=O)NC2CCCCC2)N1 (centres undefined),inactive
6,O=C(CSc1nc(C2CCCCC2)nc2ccccc12)NCc1ccc2c(c1)OCO2,inactive
7,Cc1ccc(C(=O)c2no[n+]([O-])c2C(=O)c2ccc(C)cc2)cc1,31.6 µM (active)
8,COc1ccccc1OCc1ccc(C(=O)NC(C)c2ccccc2)o1 (centres undefined),inactive
9,CCOc1cc(/C=C2\COc3ccccc3C2=O)cc(Br)c1OCC(=O)N(C)C,28.2 µM (active)
10,O=C(Cc1cc(=O)oc2cc(O)ccc12)NC(Cc1ccc(Cl)cc1)C(=O)O (centres undefined),inactive
11,Cc1n[nH]c(C)c1S(=O)(=O)N(CC(=O)NC(C)c1ccccc1)c1ccc(C(C)C)cc1 (centres undefined),35.5 µM (active)
12,CCN(CC)c1cc(C)c2cc(NC(=O)/C=C/c3ccccc3Cl)ccc2n1,28.2 µM (active)
13,CCN(CC)C(=O)CN1C(=O)c2cccc3cccc1c23,inactive
14,Oc1ccc(/C=C/c2ccc3cccc(O)c3n2)cc1Br,inactive
15,CN(C)CCCN1C(=O)c2cccc3c(Br)ccc(c23)C1=O,inactive
16,CCN(CC)C(=O)CSc1nc2ccccc2c(=O)n1CCC(=O)N1CCN(c2ccccc2)CC1,inactive
17,O=C(/C=C/c1ccc(Cl)c([N+](=O)[O-])c1)c1ccc(O)cc1,28.2 µM (active)
18,O=C(CNCCC1=CCCCC1)Nc1ccc(N2CCCCCC2)cc1,25.1 µM (active)
19,Nc1c(C(=O)N/N=C/c2ccc(F)cc2)oc2nc(-c3ccccc3)cc(-c3ccco3)c12,inactive
20,CCc1nc2ccc(C(=O)N3CCN(c4cc(C)ccc4C)CC3)cc2nc1CC,inactive
21,O=C(Nc1cc(Cl)ccc1O)C1CC(c2ccccc2O)=NO1 (centres undefined),inactive
22,O=C(CCC1CCCCC1)Nc1nncs1,inactive
23,CCn1cc(C(=O)OCC(=O)Nc2ccc(C)c(Cl)c2)c(=O)c2ccc(C)nc21,inactive
